Sampled rows, rich in hits. Any-hit rate of the full collection: about 3%.
PPC-1+TRAIL kill = compounds killing PPC-1 cancer cells with TRAIL present (potentiator screen, no TRAIL-free arm); PPC-1 cells + TRAIL, ATPLite viability luminescence; cell killing (% activity), % at 4 µM or 5 µM; 220,000 compounds, 0.41% hits; AID 1443;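 active = cell killing above 50% in the first pass at 4 µM, then a duplicate retest at 5 µM averaging 50% or more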
SENP6 block = inhibitors of human SENP6 protease; Q9GZR1; Recombinant SENP6 catalytic domain, aminoluciferin luminescence; inhibition, % at 10 µM; 330,000 compounds, 1.8% hits;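 active = inhibition above about 50% at the single tested dose, limit read from the data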
Target sequence (Q9GZR1 628-1112 limits assumed): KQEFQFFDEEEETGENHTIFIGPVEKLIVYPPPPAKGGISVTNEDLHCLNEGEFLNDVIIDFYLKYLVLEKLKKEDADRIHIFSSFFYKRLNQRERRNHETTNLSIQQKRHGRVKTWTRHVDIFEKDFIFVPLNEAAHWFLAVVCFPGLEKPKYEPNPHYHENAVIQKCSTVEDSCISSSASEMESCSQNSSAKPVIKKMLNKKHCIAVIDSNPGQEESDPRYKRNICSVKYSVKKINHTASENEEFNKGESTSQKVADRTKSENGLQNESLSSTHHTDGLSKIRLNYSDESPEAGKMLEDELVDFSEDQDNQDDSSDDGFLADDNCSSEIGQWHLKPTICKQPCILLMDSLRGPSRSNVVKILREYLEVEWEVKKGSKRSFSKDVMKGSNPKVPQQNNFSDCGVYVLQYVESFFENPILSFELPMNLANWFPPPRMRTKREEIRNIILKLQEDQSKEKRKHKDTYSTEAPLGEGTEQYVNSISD
TRAIL sens C8 = sensitizes caspase-8 expressing cells to TRAIL | NB7+C8 cells + TRAIL, ATPlite viability luminescence | inhibition (viability loss, TRAIL sensitization), % at 10 µM | 360,000 compounds, 1% hits;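 active = compounds causing at least 50% loss of cell viability in the single-dose screen, relative to plate controls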
SENP8 block-1 = blocks human SENP8 cleavage of Nedd8 substrate | Q96LD8 | AID 602440 | recombinant SENP8, Nedd8 substrate fluorescence | 360,000 compounds, 0.64% hits | inhibition, % at 20 µM; in the data active = inhibition mostly above about 40%, no sharp cut-off; inactive = mostly below about 27%
Target sequence (Q96LD8 whole entry, looked up): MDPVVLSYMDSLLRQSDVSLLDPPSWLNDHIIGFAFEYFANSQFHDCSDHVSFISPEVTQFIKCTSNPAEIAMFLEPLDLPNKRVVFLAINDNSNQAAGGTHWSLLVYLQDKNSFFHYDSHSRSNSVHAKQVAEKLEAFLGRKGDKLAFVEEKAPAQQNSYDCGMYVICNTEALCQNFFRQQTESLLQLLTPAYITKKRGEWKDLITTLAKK
SENP8 block-2 = blocks the human protease SENP8 | Q96LD8 | inhibition, % at 10 µM | 330,000 compounds, 1.2% hits | purified SENP8, Z-RLRGG-aminoluciferin cleavage, luminescence; in the data active = inhibition above about 50%
SENP7 block = SENP7 protease inhibition | Q9BQF6 | inhibition, % at 5 µM | 330,000 compounds, 1.5% hits | recombinant SENP7, Z-RLRGG-aminoluciferin luminescence, 40 min;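 active = inhibition above about 50% at the single test dose, limit read from the data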
Of the large screens only hits and unclear results are named; the others gave an inactive call; ! = not active in a repeat.

CCc1nc(N)nc(N)c1-c1ccc(Cl)cc1	TRAIL sens C8 81
O=C1C=C(NCCc2cc(Br)c(O)c(Br)c2)C(=O)c2ncccc21	TRAIL sens C8 57, SENP8 block-1 116 (no result: PPC-1+TRAIL kill, SENP6 block, SENP8 block-2, SENP7 block)
CC1CC(C)CN(S(=O)(=O)c2ccc(C(=O)N(C)Cc3ccccc3)cc2)C1 (centres undefined)	none (no result: PPC-1+TRAIL kill)
C=CCOc1ccc(/C=C2\SC(=S)N(C(C(=O)O)c3ccccc3)C2=O)cc1 (centres undefined)	SENP8 block-1 41.5 (no result: SENP6 block, SENP8 block-2, SENP7 block)
COc1ccc(Nc2cc(Nc3cc(OC)c(OC)c(OC)c3)ncn2)cc1	none (no result: PPC-1+TRAIL kill)
O=C1c2ccccc2C2N1CCCN2C(=O)c1sc2ccccc2c1Cl (centres undefined)	none (no result: PPC-1+TRAIL kill, SENP6 block, SENP8 block-2, SENP7 block)
O=C(CSc1nnc(NC(=O)c2ccccc2Cl)s1)Nc1ccc2c(c1)oc1ccccc12	SENP7 block 82 (no result: TRAIL sens C8, SENP8 block-1)
CCCc1ccc(-c2ccc(/C=C/C(=O)O)cc2)nc1	PPC-1+TRAIL kill 56, TRAIL sens C8 85 (no result: SENP6 block, SENP8 block-2, SENP7 block)
Cc1ccc(S(=O)(=O)Oc2ccc(/C=C(/NC(=O)c3ccccc3)C(=O)NC(C)C(=O)O)cc2)cc1 (centres undefined)	none
CSCCC(NC(=O)c1ccccc1Br)C(=O)Nc1ccc(C)cc1 (centres undefined)	none
O=C1/C(=C/c2ccc(O)cc2)SC(=S)N1CC1CCCO1 (centres undefined)	none
CC(/C=N/NC(=O)c1nn(C)c(C)c1Br)=C\c1ccccc1	PPC-1+TRAIL kill 53.8, TRAIL sens C8 56.7
CCC(=O)Nc1ccc(NC(=S)NC(=O)c2cc3ccccc3o2)cc1	none
Cc1cccc(N(Cc2ccccc2)C(=O)CCl)c1	TRAIL sens C8 96 (no result: SENP6 block, SENP8 block-2, SENP7 block)
COc1cccc2cc(-c3n[nH]c(=S)n3C)oc12	none
COc1ccc(OC)cc1	none (no result: PPC-1+TRAIL kill)
Cc1ccc(S(=O)(=O)N2CCSC2=Nc2ccccc2)cc1	none (no result: TRAIL sens C8, SENP8 block-1)
O=C(N=C1N=C2C=CC(Br)=CN2Cc2ccccc21)c1ccc([N+](=O)[O-])cc1[N+](=O)[O-]	SENP6 block 77.8, SENP8 block-2 56.0, SENP7 block 66.9
CCCc1ccc(-c2cc(C(=O)Nc3ccc([N+](=O)[O-])cn3)c3ccccc3n2)cc1	TRAIL sens C8 51.1
Cc1[nH]n(-c2ccccc2)c(=O)c1N=Nc1ccc(Cl)cc1	none (no result: PPC-1+TRAIL kill)
CCN(CC)c1ccc(C(=O)OCc2cc(=O)oc3cc(O)ccc23)cc1	TRAIL sens C8 50
O=C(CCc1ccc(Oc2cc([N+](=O)[O-])cc([N+](=O)[O-])c2)cc1)N1CCCCCC1	none
Cc1ccc2sc(N(CCCN(C)C)C(=O)c3ccc(S(=O)(=O)N(C)Cc4ccccc4)cc3)nc2c1C	TRAIL sens C8 69 (no result: PPC-1+TRAIL kill)
CC1CCc2c(sc(NC(=O)C3=COCCO3)c2C(N)=O)C1 (centres undefined)	TRAIL sens C8 55 (no result: PPC-1+TRAIL kill)
COc1ccccc1CCNC(=O)c1nccnc1C(=O)O	none (no result: PPC-1+TRAIL kill)
COCCn1c(CN2CCN(C(=O)c3ccco3)CC2)nc2c1c(=O)n(C)c(=O)n2C	none (no result: PPC-1+TRAIL kill)
COc1ccc2nc(C)cc(Nc3ccc(N4CCN(C)CC4)cc3)c2c1	TRAIL sens C8 48.8 (no result: PPC-1+TRAIL kill)
COc1cc(N=Nc2ccc(Br)cc2)cc(C=O)c1O	SENP8 block-1 44.0 (no result: PPC-1+TRAIL kill, SENP6 block, SENP8 block-2, SENP7 block)
O=C(NC(=S)Nc1ccc2c(c1)OCO2)c1ccccc1	none
CN(C)c1ccc(/C=C2\SC(N3CCCCC3)=NC2=O)cc1	none (no result: PPC-1+TRAIL kill)
O=C(Nc1ccc2nc(-c3ccccn3)[nH]c2c1)C1CCCCC1	TRAIL sens C8 53.2
Cc1ccc(C(=O)OCn2ncc(Cl)c(Cl)c2=O)cc1	TRAIL sens C8 93.8
CCc1ccc(/C=N/Nc2ncnc3nc[nH]c23)cc1	TRAIL sens C8 60.2
CCOc1ccc(-n2c(C)cc(C(=O)CCl)c2C)cc1	TRAIL sens C8 52.6
Cc1ccc([N+](=O)[O-])cc1N	none
CC(=O)Nc1ccc2c(c1)nc(C)n2Cc1ccccc1	none (no result: PPC-1+TRAIL kill)
CN1C(=O)N(C)c2cccc3cccc1c23	none (no result: PPC-1+TRAIL kill)
O=c1[nH]c(N/N=C\c2ccc(F)cc2)nc2ccccc12	none
CCCOc1ccc(/C=C2\SC(=S)N(CC3CCCO3)C2=O)cc1 (centres undefined)	SENP8 block-1 49
Cc1cc(/C=C(\C#N)c2nc3ccccc3[nH]2)c(C)n1C	TRAIL sens C8 78
COc1ccc2cc1Oc1ccc(cc1)CC1c3c(cc(OC)c4c3Oc3cc5c(cc3O4)CCNC5C2)CCN1C (centres undefined)	TRAIL sens C8 93, SENP8 block-1 45
C=CCn1c(C)cc(C(=O)COC(=O)[C@@H](NC(=O)c2ccccc2Cl)C(C)C)c1C	PPC-1+TRAIL kill 77, TRAIL sens C8 85
Cn1cc(Cc2ccc(C(=O)N3CCOCC3)cn2)c2ccccc21	none (no result: PPC-1+TRAIL kill, SENP6 block, SENP8 block-2, SENP7 block)
Cc1cc(C)c(C(=O)Cn2nc(C(=O)O)c3ccccc3c2=O)cc1C	none
Cc1cc(C)cc(CC(=O)N2CCC2(C)C(=O)NS(=O)(=O)c2cc(C)ccc2F)c1 (centres undefined)	none (no result: PPC-1+TRAIL kill, SENP6 block, SENP8 block-2, SENP7 block)
NC(=O)CC(NC(=O)Cc1ccc(Cl)cc1)c1ccc(NC2CC3CCC2C3)c([N+](=O)[O-])c1 (centres undefined)	none (no result: PPC-1+TRAIL kill)
Cc1c(CC(=O)NCC(=O)NCC(=O)N[C@@H](Cc2ccccc2)C(=O)O)c(=O)oc2c(C)c(O)ccc12	none (no result: PPC-1+TRAIL kill, SENP6 block, SENP8 block-2, SENP7 block)
CN1/C(=C/C=C/c2n(C)c3cc([N+](=O)[O-])c([N+](=O)[O-])cc3[n+]2C)C(C)(C)c2ccccc21	SENP8 block-1 60.1 (no result: PPC-1+TRAIL kill, SENP6 block, SENP8 block-2, SENP7 block)
CC(C)c1ccc2c(c1)CC[C@H]1[C@](C)(CN)CCC[C@]21C	TRAIL sens C8 68.2! (no result: PPC-1+TRAIL kill, SENP6 block, SENP8 block-2, SENP7 block)
NS(=O)(=O)c1ccc(CCNC(=O)CCc2nc3sc4c(c3c(=O)[nH]2)CCCC4)cc1	none (no result: PPC-1+TRAIL kill)
COc1ccc2nc(C)cc(N/N=C/c3ccccc3)c2c1	TRAIL sens C8 52.8 (no result: PPC-1+TRAIL kill)
Cc1cccc2c(N=Nc3ccc(S(=O)(=O)Nc4ccc(Cl)cc4)cc3[N+](=O)[O-])c(O)[nH]c12	SENP8 block-1 40.2
CN(C)c1ccc(NC(=O)c2ccc([N+](=O)[O-])cc2Cl)cc1	none
COc1ccc(C2CC(c3cccs3)=NN2C(=O)CCl)cc1OC (centres undefined)	TRAIL sens C8 96 (no result: PPC-1+TRAIL kill)
CCOC(=O)c1c(NC(=O)c2cc(-c3cccc(O)c3)on2)sc(C(C)=O)c1C	none
COc1ccc(NC(=O)C2(C)Cc3c(-c4cccc(C(N)=O)c4)ccnc3O2)cc1 (centres undefined)	none (no result: PPC-1+TRAIL kill, SENP6 block, SENP8 block-2, SENP7 block)
Cc1cc(C)c2c(=N)c3ccccc3n(CCCCCCCCn3c4ccccc4c(=N)c4c(C)cc(C)nc43)c2n1	TRAIL sens C8 79 (no result: PPC-1+TRAIL kill, SENP6 block, SENP8 block-2, SENP7 block)
O=C(/C=C/c1ccc(F)cc1)c1ccc(N2CCOCC2)cc1	SENP6 block 80, SENP7 block 78
CC1(C)CC(=O)C([N+](=O)[O-])=C(NCCCC(=O)O)C1	none

Screens as filed in PubChem BioAssay.
